Screening results as filed in PubChem.
Compounds with a hit are over-represented: about 2.9% of the library has one in this group of screens.
S2 tox: viability counter-screen for ATXN expression inhibitors; AID 651635; 0.49% of 400,000 active; Potency, µM (doses to about 56.7 µM), usual class: cytotoxic; S2 cells (HEK-293 line with an ATXN2-luciferase reporter) viability, CellTiter-Fluor protease fluorescence, 24 h; note: nearly all actives have a fitted effect of over 40% in size
A549 tox-1: counter-screen for Nrf2 inhibitors: cytotoxicity in A549 cells | 0.16% of 390,000 active | A549 ARE-Fluc cells, CellTiter-Fluor viability, 18-24 h | Potency, µM (series often up to 46 µM), usual class: inhibitors
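A549 ARE-Fluc cells in 5% FBS OPTI-MEM, 5000 cells/well, rested 2 h then exposed to compounds in concentration-response for 18-24 h at 37 °C. Viability by CellTiter-Fluor fluorescence (Ex 405/Em 525) after 30 min; luciferase luminescence (BugLite, 15 min, RT) read afterwards.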
Nrf2 inh: inhibitors of Nrf2 signaling; A549 ARE-Fluc reporter, luciferase luminescence, 18-24 h; Potency, µM (top dose mostly 46 µM), most hits filed as inhibitors; 2.1% of 360,000 active; note: nearly all actives have a fitted effect of over 60% in size
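Two sequential reads on A549 ARE_Fluc cells exposed to compound for 18-24 h: a CellTiter-Fluor fluorescence read for viability, then a luciferase luminescence read for Nrf2/ARE activity.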
ATXN2 expr inh: ATXN2 expression inhibition | HEK-293 ATXN2-luciferase reporter, luminescence, 24 h | 0.72% of 360,000 active | AID 1745845 | Potency, µM (series often up to 57 µM), actives largely listed as inhibitors; note: nearly all actives have a fitted effect of over 55% in size
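ATXN2-luciferase reporter cells (luciferase flanked by upstream and downstream ATXN2 gene portions) were treated 24 h at 37 °C with compounds at up to 57 uM. SteadyGlo luminescence gave expression; GF-AFC fluorescence gave viability.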
Nrf2 activator: activators of Nrf2 (ARE) signaling | AREc32 ARE-luciferase reporter (MCF7-derived line), luminescence, 24 h | Potency, µM (doses to about 46.1 µM), actives largely listed as activators | 0.31% of 410,000 active | AID 624171; note: nearly all actives have a fitted effect of over 65% in size
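AREc32_Fluc, 1000 cells/well, OPTI-MEM + 5% FBS, o/n 37 deg C 5% CO2; 23 nL cpd by pin tool, 24 hr; Steady-Glo 30 min RT, luminescence.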
FLuc counter 3: firefly luciferase inhibition, Nrf2 hit validation; shares compounds with Nrf2 inh; purified firefly luciferase, luminescence inhibition; Potency, µM (highest dose often 57.5 µM), hits mostly inhibitors; 4% of 1,400 active; AID 720522; note: nearly all actives have a fitted effect of over 65% in size
Target sequence (P08659 whole entry, looked up): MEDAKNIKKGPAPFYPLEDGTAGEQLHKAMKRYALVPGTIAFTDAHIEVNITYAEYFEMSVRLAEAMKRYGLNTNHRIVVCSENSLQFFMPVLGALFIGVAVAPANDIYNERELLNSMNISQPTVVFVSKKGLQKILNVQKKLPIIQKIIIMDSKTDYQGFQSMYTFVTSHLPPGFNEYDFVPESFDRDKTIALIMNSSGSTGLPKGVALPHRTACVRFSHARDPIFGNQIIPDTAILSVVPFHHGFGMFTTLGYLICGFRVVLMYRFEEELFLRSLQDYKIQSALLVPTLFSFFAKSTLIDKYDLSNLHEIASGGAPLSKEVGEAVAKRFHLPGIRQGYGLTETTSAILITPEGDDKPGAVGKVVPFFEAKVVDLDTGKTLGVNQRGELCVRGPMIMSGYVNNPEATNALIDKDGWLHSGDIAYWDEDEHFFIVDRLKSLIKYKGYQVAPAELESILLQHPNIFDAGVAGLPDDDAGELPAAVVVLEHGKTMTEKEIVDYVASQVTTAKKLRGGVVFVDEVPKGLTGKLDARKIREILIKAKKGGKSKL
A549 tox-2: counter-screen for Nrf2 inhibitors: cytotoxicity in A549 ARE cells; shares compounds with Nrf2 inh; A549 ARE-Fluc cells, cytotoxicity counterscreen; Potency, µM (series often up to 46.1 µM), hits mostly inhibitors; 2% of 1,400 active;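 note: cells exposed to compounds for 18 to 24 hours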
Nrf2 ARE inh: Nrf2 inhibition confirmed, A549 ARE-luciferase; AID 720524; A549 ARE-firefly luciferase reporter, luminescence; Potency, µM (titrated, usually from 46.1 µM), most hits filed as inhibitors; 74% of 1,400 active; shares compounds with Nrf2 inh; note: nearly all actives have a fitted effect of over 65% in size
Numbers stand for hits; – = inactive; ? = inconclusive; · = not tested or not shown; [ ] = dose if it differs, or a comment. Calls come from the whole dose curve; as a rule, active = well fitted curve in the direction sought with a large enough effect; inconclusive = small, poorly fitted or top-dose-only effect, or another doubt; inactive = no such curve, though single readings can be large; an effect the other way counts as inactive or inconclusive.

SMILES	S2 tox	A549 tox-1	Nrf2 inh	ATXN2 expr inh	Nrf2 activator	FLuc counter 3	A549 tox-2	Nrf2 ARE inh
COCCCNC(=O)C1CCCN(c2ncnc3onc(C)c23)C1 (stereo not drawn)	–	–	?	–	–	·	·	·
Cc1cc(NC(=O)c2cc(Cl)ccc2Cl)ccc1-c1cc2ccccc2oc1=O	–	–	?	–	–	–	–	–
CCC(=O)NC(c1ccc(OC)c(OC)c1)c1cc(Cl)c2cccnc2c1O (stereo not drawn)	·	?	5.8µM	?	–	–	–	6.5µM
N/C(=N\OC(=O)/C=C/c1ccccc1)c1cccnc1	–	–	–	·	?	·	·	·
COc1ccc(OC)c(NC(=O)CC2C(=O)NCCN2C(=O)c2ccccc2)c1 (stereo not drawn)	–	–	–	–	–	·	·	·
CCN(CC)S(=O)(=O)c1ccc(N2CCOCC2)c(NS(=O)(=O)c2ccc(C)c(C)c2)c1	–	–	–	–	–	·	·	·
O=[N+]([O-])c1cccc(COc2ccccc2CN2CCCC2)c1	–	–	–	–	–	·	·	·
Cc1cc(O)c2c(c1O)C(=O)[C@]13C(=C2O)C(=O)[C@@H]2[C@@H](O)[C@H]1[C@@H]1[C@H](O)[C@H]3C(=O)C3=C(O)c4c(O)cc(C)c(O)c4C(=O)[C@]312	?	?	0.37µM	?	–	?	?	1.2µM
CCC(O)C1CCN(C(=O)c2cc(COc3ccc4ncccc4c3)on2)CC1 (stereo not drawn)	?	?	1.8µM	?	–	–	–	1.5µM
COc1cc(NC(=O)c2cccs2)c(OC)cc1NC(=O)CCC(=O)Nc1ccc2ncccc2c1	?	–	5.8µM	?	–	–	–	–
Cc1cc(CN(C)C(=O)c2cc(COc3ccc4ncccc4c3)on2)on1	–	–	4.6µM	–	–	–	–	5.2µM
O=C1OC(=O)c2cc([N+](=O)[O-])ccc21	–	–	–	–	–	·	·	·
CCN1/C(=C/C=C/c2sc3ccccc3[n+]2CC)Sc2ccccc21	11µM	–	1.3µM	7.1µM	–	?	12µM	2.6µM
CC(C)NC(=O)Cn1c(SCC(=O)NC2CCCC2)nc2ccccc21	–	–	–	–	–	·	·	·
Cc1ccc(C(=O)Nc2sc3c(c2C(=O)O)CCC(C)C3)o1 (stereo not drawn)	?	–	5.8µM	·	–	2.4µM	–	5.2µM
Clc1ccc(Cn2cc(Br)cn2)cc1Cl	–	–	–	–	–	·	·	·
CCOc1ccc(-c2nc(Cn3c(=O)cc(-c4ccccc4)c4c(C)nn(C)c43)c(C)o2)cc1	·	–	5.8µM	·	–	–	–	–
O=C(Nc1cccc(C(=O)N2CCN(c3ccccc3F)CC2)c1)c1nsc2ccccc12	–	–	·	–	–	·	·	·
Cc1ccc(C)c(N2CCN(C(=O)Cn3ncc4c(=O)oc5ccccc5c43)CC2)c1	–	–	–	–	–	·	·	·
O=C(c1cc(COc2ccc3ncccc3c2)on1)N1CCC(O)CC1	–	–	8.2µM	–[11.3 µM]	–	–	–	–
CSc1ccc2c(c1)C(N1CCN(C)CC1)Cc1ccc(F)cc1S2 (stereo not drawn)	–	–	–	·	–	·	·	·
Cn1nccc1C(=O)Nc1cc(Cl)ccc1Cl	–	–	2.9µM	·	–	–	–	5.8µM
COCc1nnc(NC(=O)c2ccc(S(=O)(=O)N3CCCc4ccccc43)cc2)o1	–	?	–	–[11.3 µM]	–	·	·	·
CCc1ccc(S(=O)(=O)N2CCN(C(=O)c3cccnc3)CC2)cc1	?	–	?	?	–	·	·	·
O=c1[nH]c(=O)n(Cc2ccco2)c2c1C(C(F)(F)F)(C(F)(F)F)N=C(c1ccc(F)cc1)N2	?	–	4.1µM	?	–	–	–	2.9µM
SMILES	S2 tox	A549 tox-1	Nrf2 inh	ATXN2 expr inh	Nrf2 activator	FLuc counter 3	A549 tox-2	Nrf2 ARE inh
CC[N+](C)(CC)CCOC(=O)C(O)(c1ccccc1)C1CCCCC1 (stereo not drawn)	–	–	7.3µM	–	–	–	9.2µM	?
COc1cccc(/C=N/NC(=O)C(=O)N/N=C/c2cccc(OC)c2O)c1O	–	–	–	–	–	·	·	·
CC(=O)N1c2ccc(S(=O)(=O)N3CCC(C(=O)N4CCN(c5ccc(Cl)cc5)CC4)CC3)cc2CC1C (stereo not drawn)	–	–	5.2µM	?	–	–	–	·
O=C(NC1CCOC1)c1cc(COc2cccc(C(F)(F)F)c2)on1 (stereo not drawn)	–	–	–	–	–	·	·	·
CC(=O)N(C(C)=O)N1C(=O)C2C3c4ccccc4C(c4ccccc43)C2C1=O (stereo not drawn)	–	?	9.2µM	·	–	–	?	15µM
CSc1nccc(-c2c(-c3ccc(Cl)cc3)noc2C)n1	–	–	–	–	–	·	·	·
CCCC(=O)NC(c1ccccc1OC)c1ccc2cccnc2c1O (stereo not drawn)	–	?	7.3µM	?	–	–	–	9.2µM
COc1ccc(/C=C2\SC(=S)N(CCC(=O)Nc3ccc(O)cc3)C2=O)cc1	–	–	–	–	–	·	·	·
Cc1ccnc(Nc2nc(-c3ccccc3)cs2)c1	–	–	?	·	–	·	·	·
CCOc1cc2nc3c4ccccc4n(C)c3nc2cc1OCC	–	–	–	·	–	·	·	·
CC1Cn2c(nc3sc4c(c3c2=O)CCC4)N1CCO (stereo not drawn)	?	–	–	–	–	·	·	·
Cc1nn(C)c(C)c1CN(C)C(=O)c1cnn2c1NC(c1ccccc1)CC2C(F)(F)F (stereo not drawn)	–	–	?	–	–	·	·	·
CC(=O)O[C@]1(C(C)=O)CCC2C3C=C(C)C4=CC(=O)CC[C@]4(C)C3CC[C@@]21C (stereo partly drawn)	–	–	0.26µM	·	–	–	–	1.2µM
CC[n+]1c(/C=C2\Sc3ccccc3N2C)ccc2cccc(C)c21	?	?	3.7µM	?	–	–	6.5µM	2.6µM
O=[N+]([O-])c1ccc(N/N=C/c2sc(N3CCOCC3)nc2-c2ccccc2)c(S(=O)(=O)Nc2ccc(Cl)cc2)c1	?	2.6µM	1.5µM	?	–	–	?	3.3µM
CC1CCc2nc(-c3cc4ccc(O)cc4oc3=O)sc2C1 (stereo not drawn)	·	?	2.3µM	·	·	0.038µM	–	18µM
CCCC(=O)NC(c1cccs1)c1cc(Cl)c2cccnc2c1O (stereo not drawn)	–	–	5.2µM	–[11.3 µM]	–	–	–	7.3µM
Cc1nc2ccc(NC(=O)c3cccs3)cc2c(=O)n1Cc1ccc(Cl)cc1	?	?	4.6µM	14µM	–	–	?	16µM
Cn1c(-c2c(N)n(CCCc3ccccc3)c3nc4ccccc4nc23)nc2ccccc21	·	?	·	–	–	·	·	·
CSCC[C@@H](C(=O)NCCCCCCCCCCC(=O)N1CCN(C(=O)OC(C)(C)C)CC1)n1cc(CCO)nn1	?	–	?	?	–	·	·	·
CC(C)(C)OC(=O)NCc1ccc(CNC(=O)c2ncn(Cc3ccccc3)c2C(=O)NCc2ccc(CNC(=O)OC(C)(C)C)cc2)cc1	–	–	–	–	–	·	·	·
